Assay results from PubChem BioAssay.
The source made the active and inactive calls. Cut-off read from the data, not from the text of the source, unless noted: active = inhibition above about 30%; inactive = the rest.

Test: 384-well plate pilot, post-Golgi transport modulator project, inhibition of yeast transport mutant growth (AID 636; in the data active = inhibition above about 31%)
Conditions: absorbance 615 nm, about 18 h, hits give high values

inhibition, inactive:
CCN(CC)S(=O)(=O)c1ccc2oc(C(=O)O)c(C)c2c1 -0.4%, COCCN1CN(S(=O)(=O)c2ccccc2)c2nc3ccccc3nc21 -3.95%, COc1ccc(S(=O)(=O)NCc2ccc(C(=O)O)cc2)cc1 -3.77%, Cc1ccc2c(c1)sc1ncc(NC(=O)c3ccccc3)c(=O)n12 -0.67%, CCOC(=O)N1CCC(N2C(=O)c3ccccc3C2Nc2cccnc2)CC1 (stereo not given) -2.05%, CCCCOC(=O)CSc1nc2c(cc1C#N)C(=O)CC(C)(C)C2 -5.13%, CN(C)c1cccc(NC(=O)CCc2ccccc2)c1 -5.89%, CCc1nc(N[C@@H](Cc2c[nH]c3ccccc23)C(=O)O)c2oc3ccccc3c2n1 -5.07%, O=C(CSc1nnc(C2COc3ccccc3O2)o1)N1CCCc2ccccc21 (stereo not given) -5.26%, COc1ccc(CCNc2oc(-c3ccccc3OC)nc2C#N)cc1 -1.43%, CCCn1c(SCC(=O)NC(C)(C)C)nnc1C(C)C -4.32%, COc1cc(N=c2ssnc2Cl)cc(OC)c1 -5%, COCCn1c(=O)[nH]c2cc(C(=O)N3CCN(Cc4ccc5c(c4)OCO5)CC3)ccc2c1=O 1.47%, CCCCCC1CC(CC#CCN2CCOCC2)C(=O)O1 (stereo not given) -7.4%, CC(NC(=O)c1ccco1)c1ccc2c(c1)OCCO2 (stereo not given) -5.73%, Cn1c(=O)[nH]c(=O)c2c1nc(N1CCCCCC1)n2CCCSc1nc2ccccc2o1 -5.68%, O=S(=O)(c1ccc(S(=O)(=O)N(Cc2ccco2)Cc2ccccc2Cl)cc1)N1CCCC1 -5.54%, CCOC(=O)c1[nH]c(C)c(C(=O)Nc2ccccc2F)c1C -4.47%, C=CCN(CC=C)C(=O)CN1C(=O)c2ccccc2C1=O 0%, COc1ccccc1C(=O)NC(C)C(c1cccs1)N1CCN(C)CC1 (stereo not given) 1.58%, O=C(CSc1nnnn1C1CCCC1)N1CCN(C(=O)c2ccco2)CC1 -3.11%, Cc1ccccc1-c1nc(CS(=O)(=O)CC(=O)N(C)C2CCCCC2)c(C)o1 0.27%, O=S(=O)(c1ccc(OCC(O)CN2CCN(c3ccccc3)CC2)cc1)N1CCOCC1 (stereo not given) -7.57%, O=C(C1CCCO1)N1CCN(C(c2ccccc2)c2ccccc2)CC1 (stereo not given) -0.91%, CCn1nnnc1SCC(=O)N1CCOCC1 -4.53%, CC(NC(=O)c1ccc2c(c1)OCO2)C(c1cccs1)N1CCOCC1 (stereo not given) -4.81%, CCC12CN3CC(CC)(CN(C1)C3c1ccc(OC(C)C)cc1)C2=O (stereo not given) -3.78%, O=C1CCC(c2ccccc2)N1C(=O)c1cccnc1 (stereo not given) -6.58%, CCOC(=O)CSc1nnc(CNC(=O)c2cccs2)n1-c1cc(OC)ccc1OC -6.32%, Cn1c(=O)c2c(nc(NCc3ccco3)n2C/C=C/c2ccccc2)n(C)c1=O -1.69%, O=C(CS(=O)(=O)c1cn(Cc2ccc(Cl)cc2)c2ccccc12)N1CCOCC1 -1.87%, CCN(C(=O)CN1CCN(c2ccccc2OC)CC1)c1c(N)n(Cc2ccccc2)c(=O)[nH]c1=O -8%, CCn1c(CNc2ccc(C)cc2)nnc1SCC(=O)NCc1ccccc1 0.13%, CCOC(=O)N1CCC(NC(=O)C2CCCN2C(=O)OCc2ccccc2)CC1 (stereo not given) 2.89%, Cc1ccc(-c2nnc(-c3ccc(Br)cc3)o2)o1 -5.87%, CN(C)S(=O)(=O)c1ccc(C(=O)N2CCCC2c2nc3ccccc3s2)cc1 (stereo not given) -1.49%, CC(=O)c1c(OCC(=O)O)ccc2c(C)cc(=O)oc12 -5.66%, Cc1ccc2cc(C(c3nnnn3CC3CCCO3)N3CCc4ccccc4C3)c(=O)[nH]c2c1 (stereo not given) -3.84%, O=C(c1ccccc1)N1CCN(CC2CC=CCC2)CC1 (stereo not given) -6.05%, Cc1ccccc1-c1nc(CS(=O)(=O)CC(=O)NCc2ccccc2)c(C)o1 -7.07%

Test: growth suppression of yeast trafficking mutant, preliminary HTS, modulators of trafficking downstream of Golgi apparatus project, 1536-format plate, OD 615 nm (AID 637)
Conditions: yeast transport mutant growth, absorbance 615 nm, 18 h; hits give high values

inhibition, inactive:
CCN(CC)S(=O)(=O)c1ccc2oc(C(=O)O)c(C)c2c1 4.43%, COCCN1CN(S(=O)(=O)c2ccccc2)c2nc3ccccc3nc21 13.6%, COc1ccc(S(=O)(=O)NCc2ccc(C(=O)O)cc2)cc1 -3.33%, Cc1ccc2c(c1)sc1ncc(NC(=O)c3ccccc3)c(=O)n12 0.66%, CCOC(=O)N1CCC(N2C(=O)c3ccccc3C2Nc2cccnc2)CC1 (stereo not given) -3%, CCCCOC(=O)CSc1nc2c(cc1C#N)C(=O)CC(C)(C)C2 -2.73%, CN(C)c1cccc(NC(=O)CCc2ccccc2)c1 2.38%, CCc1nc(N[C@@H](Cc2c[nH]c3ccccc23)C(=O)O)c2oc3ccccc3c2n1 -3.44%, O=C(CSc1nnc(C2COc3ccccc3O2)o1)N1CCCc2ccccc21 (stereo not given) -4%, COc1ccc(CCNc2oc(-c3ccccc3OC)nc2C#N)cc1 -11%, CCCn1c(SCC(=O)NC(C)(C)C)nnc1C(C)C 17.6%, COc1cc(N=c2ssnc2Cl)cc(OC)c1 0.48%, COCCn1c(=O)[nH]c2cc(C(=O)N3CCN(Cc4ccc5c(c4)OCO5)CC3)ccc2c1=O 9.34%, CCCCCC1CC(CC#CCN2CCOCC2)C(=O)O1 (stereo not given) -7.78%, CC(NC(=O)c1ccco1)c1ccc2c(c1)OCCO2 (stereo not given) -1.43%, Cn1c(=O)[nH]c(=O)c2c1nc(N1CCCCCC1)n2CCCSc1nc2ccccc2o1 3.97%, O=S(=O)(c1ccc(S(=O)(=O)N(Cc2ccco2)Cc2ccccc2Cl)cc1)N1CCCC1 8.1%, CCOC(=O)c1[nH]c(C)c(C(=O)Nc2ccccc2F)c1C 4.13%, C=CCN(CC=C)C(=O)CN1C(=O)c2ccccc2C1=O 1.13%, COc1ccccc1C(=O)NC(C)C(c1cccs1)N1CCN(C)CC1 (stereo not given) -6.67%, O=C(CSc1nnnn1C1CCCC1)N1CCN(C(=O)c2ccco2)CC1 4.59%, Cc1ccccc1-c1nc(CS(=O)(=O)CC(=O)N(C)C2CCCCC2)c(C)o1 -5.08%, O=S(=O)(c1ccc(OCC(O)CN2CCN(c3ccccc3)CC2)cc1)N1CCOCC1 (stereo not given) -3.67%, O=C(C1CCCO1)N1CCN(C(c2ccccc2)c2ccccc2)CC1 (stereo not given) 2.62%, CCn1nnnc1SCC(=O)N1CCOCC1 3.44%, CC(NC(=O)c1ccc2c(c1)OCO2)C(c1cccs1)N1CCOCC1 (stereo not given) -0.95%, CCC12CN3CC(CC)(CN(C1)C3c1ccc(OC(C)C)cc1)C2=O (stereo not given) -0.95%, O=C1CCC(c2ccccc2)N1C(=O)c1cccnc1 (stereo not given) -4.29%, CCOC(=O)CSc1nnc(CNC(=O)c2cccs2)n1-c1cc(OC)ccc1OC -0.55%, Cn1c(=O)c2c(nc(NCc3ccco3)n2C/C=C/c2ccccc2)n(C)c1=O 0.16%, O=C(CS(=O)(=O)c1cn(Cc2ccc(Cl)cc2)c2ccccc12)N1CCOCC1 -2.62%, CCN(C(=O)CN1CCN(c2ccccc2OC)CC1)c1c(N)n(Cc2ccccc2)c(=O)[nH]c1=O -0.16%, CCn1c(CNc2ccc(C)cc2)nnc1SCC(=O)NCc1ccccc1 3.93%, CCOC(=O)N1CCC(NC(=O)C2CCCN2C(=O)OCc2ccccc2)CC1 (stereo not given) -7.1%, Cc1ccc(-c2nnc(-c3ccc(Br)cc3)o2)o1 -1.64%, CN(C)S(=O)(=O)c1ccc(C(=O)N2CCCC2c2nc3ccccc3s2)cc1 (stereo not given) 3.93%, CC(=O)c1c(OCC(=O)O)ccc2c(C)cc(=O)oc12 6.07%, Cc1ccc2cc(C(c3nnnn3CC3CCCO3)N3CCc4ccccc4C3)c(=O)[nH]c2c1 (stereo not given) -6.83%, O=C(c1ccccc1)N1CCN(CC2CC=CCC2)CC1 (stereo not given) 2.5%, Cc1ccccc1-c1nc(CS(=O)(=O)CC(=O)NCc2ccccc2)c(C)o1 -2.3%
